S16 F2sN tox: cytotoxicity in S16 Pmp22-F2sN Schwann cells. S16 Pmp22-F2sN Schwann cells viability, CellTiter-Glo, 24 h. Potency, µM (titrated, usually from 57.5 µM), actives largely listed as cytotoxic. hit rate 0.48% among 43,000. AID 1508642; also: nearly all actives have a fitted effect of over 65% in size
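Used to flag compounds lowering reporter output through toxicity, this quantitative HTS measures ATP-based CellTiter-Glo luminescence in S16 Pmp22-F2sN Schwann cells after 24 h compound exposure at 37C.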
p53null 32C tox: p53 null cell cytotoxicity, permissive temperature. hit rate 0.62% among 55,000. AID 903. H1299-neo p53 null cells, ATP luminescence, 24 h, 32C. Potency, µM (highest dose often 46.1 µM), hits mostly cytotoxic; also: nearly all actives have a fitted effect of over 55% in size
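ATP-content luminescence in p53-null H1299-neo cells after 24 h compound exposure (up to 46 uM) at 32C permissive temperature; 0% and 100% killing set by DMSO and 100 uM tamoxifen; Hill-equation AC50.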
mTORC1 inh: reduces mTORC1 signaling in Tsc2 and p53 null MEF cells. Tsc2-/- p53-/- MEF, phospho-rpS6 immunofluorescence/PI, 24 h. hit rate 0.78% among 44,000. AID 493208. Potency, µM (titrated, usually from 38.3 µM), hits mostly inhibitors; also: nearly all actives have a fitted effect of over 50% in size
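Immunofluorescence of rpS6 phosphorylation in Tsc2-/-, p53-/- MEFs after 24 h compound exposure, normalized to propidium iodide signal. Activity is expressed as % positive cells, thresholded with 7.5 nM rapamycin.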
PMP22 txn: modulators of PMP22 gene transcription in S16 Schwann cells; AID 1508649; S16 Pmp22-F2sN Schwann cells, FLuc/NLuc coincidence luminescence, 24 h; hit rate 2% among 43,000; Potency, µM (titrated, usually from 57.5 µM), hits mostly inhibitors; active = clear falling dose curves in both reporters; inconclusive = both reporters move, but less clearly or upward; inactive = either reporter flat; the % is the NLuc reporter signal
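Luminescent read-out of sequential FLuc and NLuc signals from a reporter embedded in the Pmp22 3' UTR of S16 Schwann cells, taken after 24 h compound exposure at 37C; compounds reducing both signals score as inhibitors of expression.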
p53null 39C kill: kills p53 null cells at the nonpermissive temperature; H1299 p53-null (neo) cells, 39C, ATPlite viability, 24 h; Potency, µM (doses to about 46.1 µM), actives largely listed as cytotoxic; hit rate 0.97% among 55,000; AID 904; also: nearly all actives have a fitted effect of over 50% in size
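Concentration-response (up to 46 uM) was run for 24 h at the nonpermissive 39C on H1299-p53A138V or H1299-neo cells. ATP content was measured with ATPlite luminescence. AC50 values were Hill-modeled after normalizing between DMSO and 100 uM tamoxifen killing.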
NLuc saturating: NanoLuc enzyme inhibition artifact for PMP22 screen; AID 1508638; Secreted NLuc enzyme (filtered S16 cell medium), Nano-Glo luminescence; shares compounds with PMP22 txn; Potency, µM (top dose mostly 57.5 µM), hits mostly inhibitors; hit rate 4% among 690
NLuc Km counter: inhibits NanoLuc under Km conditions, PMP22 counter-screen | hit rate 5% among 690 | secreted NLuc enzyme, coelenterazine luminescence, Km conditions | Potency, µM (top dose mostly 57.5 µM), usual class: inhibitors | shares compounds with PMP22 txn
FLuc counter: counter-screen for PMP22 expression modulators: firefly luciferase inhibition. Potency, µM (top dose mostly 57.5 µM), hits mostly inhibitors. AID 1508640. 690 tested, under 10 active. purified P. pyralis FLuc, luminescence, 10 min. shares compounds with PMP22 txn
Target sequence (P08659 whole entry, looked up): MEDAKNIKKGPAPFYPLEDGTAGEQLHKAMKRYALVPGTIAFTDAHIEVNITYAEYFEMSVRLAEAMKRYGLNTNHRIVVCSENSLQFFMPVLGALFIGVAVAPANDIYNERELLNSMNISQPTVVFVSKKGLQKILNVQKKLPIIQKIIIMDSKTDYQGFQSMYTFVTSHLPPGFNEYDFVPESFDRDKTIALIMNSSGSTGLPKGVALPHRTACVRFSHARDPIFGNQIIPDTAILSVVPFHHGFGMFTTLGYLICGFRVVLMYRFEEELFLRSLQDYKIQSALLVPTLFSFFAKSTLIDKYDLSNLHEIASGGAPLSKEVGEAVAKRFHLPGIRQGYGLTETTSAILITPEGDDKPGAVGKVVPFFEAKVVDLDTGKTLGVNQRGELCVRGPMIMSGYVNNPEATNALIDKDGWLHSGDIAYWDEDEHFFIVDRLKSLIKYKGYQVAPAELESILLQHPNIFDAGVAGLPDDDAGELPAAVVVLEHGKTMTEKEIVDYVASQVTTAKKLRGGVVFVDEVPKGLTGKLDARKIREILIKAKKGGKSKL
S16 viab conf: confirmation of cytotoxicity in S16 Pmp22-F2sN Schwann cells (luciferase reporters placed in the Pmp22 gene). hit rate 7% among 690. Potency, µM (titrated, usually from 57.5 µM), usual class: cytotoxic. S16 Schwann cells viability, CellTiter-Glo ATP luminescence, 24 h. shares compounds with PMP22 txn
PMP22 txn cnf: confirmation of modulators of PMP22 gene transcription in S16 cells. shares compounds with PMP22 txn. S16 Schwann cells Pmp22-F2sN, dual luciferase, 24 h. Potency, µM (highest dose often 57.5 µM), hits mostly inhibitors. hit rate 22% among 690; active = clear falling dose curves in both reporters; inconclusive = both reporters move, but less clearly or upward; inactive = either reporter flat; the % is the FLuc reporter signal
PMP22 HiBiT cnf: rat PMP22 protein level modulation, confirmatory; shares compounds with PMP22 txn; S16 Schwann cells Pmp22-HiBiT, luminescence, 48 h; Potency, µM (top dose mostly 27.9 µM), most hits filed as inhibitors; 95 tested, under 10 active; AID 1508647
Target sequence (P25094 whole entry, looked up): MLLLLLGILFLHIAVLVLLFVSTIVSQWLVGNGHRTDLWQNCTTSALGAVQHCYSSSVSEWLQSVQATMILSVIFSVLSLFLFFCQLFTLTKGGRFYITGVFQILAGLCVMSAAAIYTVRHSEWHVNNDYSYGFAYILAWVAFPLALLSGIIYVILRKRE
Numbers stand for hits; 0 = inactive; ? = inconclusive; - = no result given. Hits are enriched below; roughly 3.2% of the tested compounds scored in any of these assays. Unless noted, calls follow the shape of the dose curve; as a rule, active = well fitted curve in the direction sought with a large enough effect; inconclusive = small, poorly fitted or top-dose-only effect, or another doubt; inactive = no such curve, though single readings can be large; an effect the other way counts as inactive or inconclusive.

SMILES	S16 F2sN tox	p53null 32C tox	mTORC1 inh	PMP22 txn	p53null 39C kill	NLuc saturating	NLuc Km counter	FLuc counter	S16 viab conf	PMP22 txn cnf	others
CN(C)CCNC(=O)c1ccc(Cn2c(=O)c3cccn3c3cccnc32)cc1	0	0	?	11µM	0	0	?	0	0	0
Cn1nnnc1SCCCNCc1ccccc1OCc1ccccc1Cl	?	0	?	13µM	0	0	?	0	0	?
Cc1ccc(CNC(=O)c2ccc(-c3nc(CS(=O)(=O)c4ccc(C)cc4)c(C)o3)cc2)cc1	?	0	0	13µM	0	0	0	0	0	0
COCCNc1oc(-c2ccc(COc3ccc(OC)cc3)o2)nc1C#N	0	0	0	?	0	?	0	0	?	0
CCN(CCCNC(=O)c1cc(Nc2ccc(OC)cc2OC)nc2ccccc12)c1cccc(C)c1	0	0	0	15µM	0	0	0	0	0	0
CCN(CC)CCn1c2c(c(SCC(=O)Nc3cccc(C(F)(F)F)c3)nc1=O)CCC2	0	0	0	16µM	0	0	0	0	0	?
COCCNC(=O)c1cccc(Nc2nc3ccccc3n3nnnc23)c1	0	0	0	11µM	0	0	?	0	0	0
COc1ccc(NC(=O)CSc2nc(-c3ccco3)cc(C(F)(F)F)n2)cc1	0	0	0	?	0	0	0	0	0	0
O=C(CCS(=O)(=O)c1ccc(Br)s1)Nc1cc(C(F)(F)F)cc(C(F)(F)F)c1	?	0	0	20µM	?	0	0	0	?	?
CC(CNC(=O)CCCn1c(=O)c2cccn2c2ccc(F)cc21)c1ccccc1 (configuration not stated)	0	0	0	19µM	0	?	0	0	0	?
CCOC(=O)N1CCN(Cc2nc3cc(NC(=O)CC)ccc3n2C(C)C)CC1	0	0	?	5.3µM	0	0	0	0	0	?
CCN(CC)c1ccc(NC(=O)CCCN2C(=O)C(c3ccccc3)Oc3cccnc32)c(C)c1 (configuration not stated)	0	0	0	15µM	0	0	?	0	0	?
Cc1nnc(N2CCC(C(=O)NCCc3ccccc3)CC2)c2nn(-c3ccc(Cl)cc3)c(C)c12	0	0	0	0	?	-	-	-	-	-
CCCc1cc(=O)n2[nH]c(-c3ccc(C)cc3)nc2n1	0	?	0	?	0	-	-	-	-	-
CC(C)c1nn2c(=O)cc(COC(=O)c3cccc(NC(=O)COc4ccc(F)cc4)c3)nc2s1	?	0	0	?	0	-	-	-	-	-
COc1ccc(OC)c(NC(=O)c2cc(S(=O)(=O)NCCc3ccc(Cl)cc3)ccc2F)c1	0	0	0	?	0	-	-	-	-	-
Cn1cc(CN(C(=O)Nc2ccccc2)C2CCCCC2)c2ccccc21	?	0	0	9.5µM	?	?	?	0	0	?
CC(=O)Nc1ccc(-c2nnc3n(CC(C)C)c(=O)c4ccccc4n23)cc1	0	0	0	?	0	?	0	0	0	0
CC(C)(C)OC(=O)N1CCC(c2c(C(=O)N3CCC(c4ccccc4)C3)cnn2-c2cccc(Cl)c2)CC1 (configuration not stated)	?	?	0	?	0	-	-	-	-	-
Cc1ccc(C)n1-c1nnc(N2CCCC(C(=O)NCc3ccccc3)C2)s1 (configuration not stated)	0	0	0	?	0	-	-	-	-	-
COc1ccccc1N1CCN(CCCNC(=O)c2nnc(Cc3c(F)cccc3Cl)o2)CC1	0	0	0	13µM	0	0	0	0	0	0
COc1ccc(CCNC(=O)Cn2c(-c3cccs3)cc3cc(F)ccc32)cc1OC	0	?	0	?	0	-	-	-	-	-	PMP22 HiBiT cnf=?
COc1ccc(CNC(=O)c2nc(SC(C)C)ncc2Cl)cc1	0	0	0	0	0	-	-	-	-	-
CCCCNC(=O)c1ccc(-c2nc(CS(=O)(=O)c3ccc(C)cc3)c(C)o2)cc1	0	0	0	?	0	-	-	-	-	-
Cc1cc(C)cc(Nc2cc(C(=O)NCCCN(C)C3CCCCC3)c3ccccc3n2)c1	?	?	4.1µM	8.9µM	13µM	0	0	?	17µM	15µM
SMILES	S16 F2sN tox	p53null 32C tox	mTORC1 inh	PMP22 txn	p53null 39C kill	NLuc saturating	NLuc Km counter	FLuc counter	S16 viab conf	PMP22 txn cnf	others
CCN(C(=O)CN(C)S(=O)(=O)c1ccc2c(c1)n(C)c(=O)c(=O)n2C)c1cccc(C)c1	0	0	0	6.5µM	0	0	0	0	0	0
O=C(Nc1nc2ccc(F)cc2s1)c1nc(S(=O)(=O)Cc2ccccc2F)ncc1Cl	?	?	?	9.5µM	?	0	?	0	?	13µM
COc1ccc(N(C(=O)Cn2nnc3ccccc32)C(C(=O)NCc2ccccc2)c2ccc(F)cc2)cc1 (configuration not stated)	0	0	0	0	0	-	-	-	-	-
COc1ccc(C)cc1NC(=O)c1cc(S(=O)(=O)N2CCN(c3cccc(C)c3C)CC2)ccc1F	0	0	?	?	0	0	0	0	0	0
CCc1ccc(S(=O)(=O)c2cn(Cc3ccccc3F)c3cc(OC)c(OC)cc3c2=O)cc1	0	0	0	14µM	0	0	0	0	0	0
COc1ccc(Nc2cc(C)nc3c(C)c(C)ccc23)cc1	0	0	?	14µM	0	0	0	0	0	0
COc1ccccc1NC(=O)Cn1nnc(C(=O)NCc2cccs2)c1N	0	0	0	1.2µM	0	0	0	0	0	?
Cc1ccc(-n2c(=O)c3ccc(C(=O)NCc4ccccc4Cl)cc3n(CC(=O)Nc3ccc(C)cc3C)c2=O)cc1	0	0	0	15µM	0	0	0	0	?	8.5µM
O=C(NCCCN1CCN(c2ccc(F)cc2)CC1)c1ccc2nc(Cc3ccccc3)oc2c1	0	0	0	16µM	0	0	0	0	0	?
